This passage reports outcome and AC50 results from PubChem BioAssay (EPA / NIEHS).

Structures are written as SMILES. Calls of active or inactive are those of the source. Rule for the calls: active = hit-call score of the fitted dose curve at least 0.9, where 1 is the maximum; inactive = score below 0.9.

A word on the AC50: it is the concentration giving half of the maximal activity seen.

Assay [1] can be described thus: ATG_DR4_LXR_CIS: Attagene CIS-FACTORIAL HepG2 Assay for human Liver X Receptor (LXR), DR4 submotif (AID 2282929). The note with it: HepG2 Attagene DR4 cis-reporter, mRNA transcription; AC50: actives raise or lower the signal unless noted; outcome: actives raise or lower the signal unless noted. An outline of the steps:
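Cells were transfected with multiple reporter transcription units, exposed to chemicals for 24 hours, then lysed for RNA. Reporter mRNA induction was measured by RT-PCR with capillary electrophoresis detection and fitted in both directions relative to DMSO.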

Assay [2] addresses Aryl hydrocarbon receptor (Homo sapiens) (UniProt P35869). Description: ATG_Ahr_CIS: Attagene CIS-FACTORIAL HepG2 Assay for human Aryl Hydrocarbon Receptor (Ahr) (AID 2282930). Particulars: HepG2 AhR cis-factorial reporter transcription; actives raise or lower the signal. An outline of the steps: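 Following 24 h of chemical dosing, transfected HepG2 liver cells with cis-driven reporter units were lysed for RNA; reporter mRNA was quantified via RT-PCR and capillary electrophoresis, and responses fitted bidirectionally from DMSO.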

Assay [3] can be described thus: ATG_AP_1_CIS: Attagene CIS-FACTORIAL HepG2 Assay for human Activator Protein 1 (AP-1) (AID 2282931). The note with it: HepG2 Attagene cis-factorial AP-1 reporter mRNA; actives raise or lower the signal. An outline of the steps: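 Endogenous transcription-factor activity in human HepG2 liver cells is read through a cis-promoter reporter transcript, sampled 24 h after dosing. Detection uses RT-PCR with capillary electrophoresis; values come from bidirectional fitting relative to DMSO.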

Assay [4] in a line: ATG_AP_2_CIS: Attagene CIS-FACTORIAL HepG2 Assay for human Activator Protein 2 (AP-2) (AID 2282932). Particulars: HepG2 AP-2 cis-reporter, Attagene transcription factor profiling; AC50: actives raise or lower the signal unless noted; outcome: actives raise or lower the signal unless noted. The gist of the method: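 HepG2 cells were transiently transfected with multiple cis-promoter reporter transcription units and dosed for 24 h. Reporter mRNA was measured by RT-PCR with capillary electrophoresis fluorescence; bidirectional fits relative to DMSO baseline.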

A short description of assay [5]: ATG_BRE_CIS: Attagene CIS-FACTORIAL HepG2 Assay for human Bone Morphogenetic Protein (BMP) Response Element (BRE) (AID 2282933). Particulars: HepG2 BMP response element reporter, Attagene transcription factor profiling; actives raise or lower the signal. The gist of the method: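 Gain- or loss-of-signal was derived by bidirectional fitting against DMSO controls. The signal came from reporter mRNA, measured by RT-PCR and capillary electrophoresis, in HepG2 cells transiently carrying multiple reporter units and dosed for 24 h.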

Assay [6] concerns the target Retinoic acid receptor alpha (Homo sapiens) (UniProt P10276). Description: ATG_DR5_RAR_CIS: Attagene CIS-FACTORIAL HepG2 Assay for human Retinoic Acid Receptor Alpha (RARE), DR5 submotif (AID 2282934). Particulars: HepG2 Attagene cis-factorial RARE DR5 reporter, mRNA; actives raise or lower the signal. The gist of the method:
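Transfected HepG2 reporter cells are exposed to chemicals for 24 h. Then RNA is extracted and the DR5 element reporter transcript is measured by RT-PCR and capillary electrophoresis, with bidirectional curve fitting relative to DMSO.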

The target of assay [7] is Transcription factor E2F1 (Homo sapiens) (UniProt Q01094). Description: ATG_E2F_CIS: Attagene CIS-FACTORIAL HepG2 Assay for human E2F Transcription Factor 1 (AID 2282935). The note with it: HepG2 Attagene cis-reporter, E2F reporter RNA transcripts; actives raise or lower the signal. An outline of the steps: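 HepG2 cells transiently transfected with multiplexed cis-element reporter units, dosed for 24 h. Reporter mRNA measured by RT-PCR, 6-FAM primer-extension labeling, HpaI digestion and capillary electrophoresis; bidirectional fit versus DMSO baseline.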

Assay [8] can be described thus: ATG_M_61_CIS: Attagene CIS-FACTORIAL HepG2 Assay for M61 Transcription Factor (Internal Marker) (AID 2282937). The note with it: HepG2 Attagene CIS-FACTORIAL M61 internal marker reporter; actives raise or lower the signal. The gist of the method: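 Cells were transfected with reporter units under cis-regulatory promoters, treated with chemicals for 24 h, then lysed for RNA. Reporter transcripts were quantified by RT-PCR and capillary electrophoresis, and activity was fitted bidirectionally against DMSO.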

Assay [9] in a line: ATG_EGR_CIS: Attagene CIS-FACTORIAL HepG2 Assay for human Early Growth Response 1 (EGR1) (AID 2282938). The note with it: HepG2 Attagene CIS-FACTORIAL EGR reporter mRNA; actives raise or lower the signal. The gist of the method: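 Endogenous TF activity in HepG2 liver cells was gauged through cis-promoter reporter constructs transiently transfected. After 24 h dosing, reporter mRNA was quantified by RT-PCR and capillary electrophoresis, and curves fitted in both directions versus DMSO.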

Assay [10] is described as follows: ATG_M_19_CIS: Attagene CIS-FACTORIAL HepG2 Assay for M19 Transcription Factor (Internal Marker) (AID 2282939). Particulars: HepG2 Attagene CIS-FACTORIAL M19 internal marker reporter; actives raise or lower the signal. An outline of the steps: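 Following a 24 h exposure, RNA from transfected HepG2 cells was reverse-transcribed, PCR-amplified with reporter-specific primers, end-labelled with 6-FAM and HpaI-digested before capillary separation. Values represent gain or loss versus DMSO.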

Assay [11] in a line: ATG_ERE_CIS: Attagene CIS-FACTORIAL HepG2 Assay for Estrogen Response Element (ERE) (AID 2282940). Particulars: HepG2 ERE cis-reporter, Attagene RNA transcript; actives raise or lower the signal. An outline of the steps: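 HepG2, transient cis-reporter units, 24 h exposure. RNA isolated, oligo(dT) RT, reporter-specific PCR, FAM extension, HpaI cut, CE detection. Gain/loss-of-signal vs DMSO.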

A short description of assay [12]: ATG_Ets_CIS: Attagene CIS-FACTORIAL HepG2 Assay for human Erythroblast Transformation Specific (ETS) (AID 2282941). The note with it: HepG2 ETS cis-reporter transcription; AC50: actives raise or lower the signal unless noted; outcome: actives raise or lower the signal unless noted. An outline of the steps:
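After transient cis-reporter transfection, HepG2 cells receive test chemical for 24 h. Reporter mRNA levels, measured by RT-PCR and capillary electrophoresis fluorescence, are analysed bidirectionally relative to the DMSO baseline.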

Assay [13] deals with Hepatocyte nuclear factor 3-beta (Homo sapiens) (UniProt Q9Y261). Description: ATG_FoxA2_CIS: Attagene CIS-FACTORIAL HepG2 Assay for human Forkhead box A2 (FOXA2) (AID 2282942). The note with it: HepG2 cis-reporter transcription factor activity, 24 h; actives raise or lower the signal. An outline of the steps:
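Endogenous transcription factor activity was read in HepG2 cells carrying transiently transfected cis-promoter reporter units. After 24 h dosing, reporter mRNA was quantified by RT-PCR and capillary electrophoresis, and values fitted bidirectionally versus DMSO.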

Assay [14] can be described thus: ATG_FoxO_CIS: Attagene CIS-FACTORIAL HepG2 Assay for human Forkhead box O (FoxO) (AID 2282943). The note with it: HepG2 Attagene cis-reporter, FoxO element, mRNA; actives raise or lower the signal. The gist of the method:
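24 h chemical exposure, HepG2 with transient cis-MRTU transfection. RNA extraction, oligo(dT) RT, reporter-specific PCR, primer-extension labelling, HpaI digestion, CE fragment analysis; bidirectional fit, DMSO baseline.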

Assay [15] in a line: ATG_GATA_CIS: Attagene CIS-FACTORIAL HepG2 Assay for human GATA Binding Protein (AID 2282944). Particulars: HepG2 GATA cis-element reporter, Attagene multiplex mRNA; actives raise or lower the signal. The gist of the method: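 DMSO serves as negative control and baseline for bidirectional fitting of reporter mRNA changes. HepG2 cells bearing transiently transfected cis-promoter reporters were exposed 24 h; transcripts detected via RT-PCR and capillary electrophoresis.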

The nature of assay [16]: ATG_GLI_CIS: Attagene CIS-FACTORIAL HepG2 Assay for human Zinc Finger Protein GLI1 (AID 2282945). The note with it: HepG2, Attagene cis-factorial reporter mRNA, GLI element; actives raise or lower the signal. An outline of the steps:
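HepG2 cells transiently transfected with cis-promoter multiplexed reporter units report endogenous transcription factor activity. After 24 h chemical exposure, reporter mRNA was quantified by RT-PCR, 6-FAM labelling, HpaI digestion and capillary electrophoresis, with bidirectional fitting against DMSO.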

The target of assay [17] is Bile acid receptor (Homo sapiens) (UniProt Q96RI1). The experiment in a line: ATG_IR1_CIS: Attagene CIS-FACTORIAL HepG2 Assay for human Nuclear Receptor Subfamily 1 Group H Member 4 (NR1H4), IR1 submotif (AID 2282946). The note with it: IR1 reporter transcription, actives raise or lower the signal. The gist of the method: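 Transient MRTU transfection, HepG2; 24 h dosing; RNA → RT-PCR → 6-FAM primer extension → HpaI digest → capillary electrophoresis fluorescence. Gain/loss of signal fitted relative to DMSO.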

Assay [18] in a line: ATG_GRE_CIS: Attagene CIS-FACTORIAL HepG2 Assay for human Glucocorticoid Response Elements (GRE) (AID 2282947). Particulars: HepG2 GRE cis-reporter, Attagene multiplex mRNA; AC50: actives raise or lower the signal unless noted; outcome: actives raise or lower the signal unless noted. The gist of the method:
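HepG2 cells transiently transfected with multiple cis-promoter reporter units measure endogenous TF activity; 24 h compound exposure. Reporter mRNA quantified by RT-PCR, FAM labelling, HpaI digestion and capillary electrophoresis; bidirectional fit vs DMSO baseline.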

Assay [19] in a line: ATG_ISRE_CIS: Attagene CIS-FACTORIAL HepG2 Assay for human Interferon Regulatory Factor 1 (IRF1) binding to an Interferon-Stimulated Response Element (ISRE) (AID 2282948). The note with it: HepG2 ISRE cis-reporter (Attagene), mRNA transcription readout; actives raise or lower the signal. An outline of the steps:
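Quantitation relies on labelled RT-PCR fragments separated by capillary electrophoresis. Human HepG2 cells bearing cis-promoter reporter constructs were treated 24 h; DMSO served as baseline for bidirectional fitting.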

Sequence of Transcription factor E2F1 (Homo sapiens) (Q01094 whole entry, looked up): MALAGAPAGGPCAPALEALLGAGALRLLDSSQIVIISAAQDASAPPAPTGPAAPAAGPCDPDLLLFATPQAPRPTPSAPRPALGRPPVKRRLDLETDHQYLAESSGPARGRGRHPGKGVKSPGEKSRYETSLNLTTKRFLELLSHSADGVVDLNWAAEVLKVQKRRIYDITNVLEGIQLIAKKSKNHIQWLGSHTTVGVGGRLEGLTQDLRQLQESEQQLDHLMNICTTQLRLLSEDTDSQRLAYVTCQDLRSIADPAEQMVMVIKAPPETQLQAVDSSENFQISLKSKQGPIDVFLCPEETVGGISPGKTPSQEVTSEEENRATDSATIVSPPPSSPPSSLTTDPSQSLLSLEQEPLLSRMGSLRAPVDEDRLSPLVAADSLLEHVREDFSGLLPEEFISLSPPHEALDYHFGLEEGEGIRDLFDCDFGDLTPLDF
Sequence of Aryl hydrocarbon receptor (Homo sapiens) (P35869 whole entry, looked up): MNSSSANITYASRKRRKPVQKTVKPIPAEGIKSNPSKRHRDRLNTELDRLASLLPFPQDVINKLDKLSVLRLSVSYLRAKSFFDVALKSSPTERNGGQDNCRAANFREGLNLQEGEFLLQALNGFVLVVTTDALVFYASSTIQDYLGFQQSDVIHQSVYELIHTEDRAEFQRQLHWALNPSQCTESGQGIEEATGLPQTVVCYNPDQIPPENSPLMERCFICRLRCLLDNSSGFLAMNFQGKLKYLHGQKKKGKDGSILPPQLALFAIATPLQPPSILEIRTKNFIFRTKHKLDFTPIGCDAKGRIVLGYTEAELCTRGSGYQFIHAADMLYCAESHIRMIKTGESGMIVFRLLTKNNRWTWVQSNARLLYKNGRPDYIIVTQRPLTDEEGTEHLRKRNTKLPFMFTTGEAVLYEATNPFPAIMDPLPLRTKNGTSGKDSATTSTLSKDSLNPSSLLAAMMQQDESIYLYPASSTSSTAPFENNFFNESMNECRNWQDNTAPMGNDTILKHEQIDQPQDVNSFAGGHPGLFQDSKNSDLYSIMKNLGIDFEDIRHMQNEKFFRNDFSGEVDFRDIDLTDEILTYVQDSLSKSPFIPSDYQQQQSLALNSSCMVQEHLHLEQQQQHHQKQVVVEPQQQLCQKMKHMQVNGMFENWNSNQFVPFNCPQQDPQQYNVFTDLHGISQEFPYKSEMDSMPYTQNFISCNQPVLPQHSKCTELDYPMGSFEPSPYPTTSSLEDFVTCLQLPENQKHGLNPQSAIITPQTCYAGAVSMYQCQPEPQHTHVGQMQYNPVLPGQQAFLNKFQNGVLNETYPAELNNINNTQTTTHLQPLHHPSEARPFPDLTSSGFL
Sequence of Bile acid receptor (Homo sapiens) (Q96RI1 whole entry, looked up): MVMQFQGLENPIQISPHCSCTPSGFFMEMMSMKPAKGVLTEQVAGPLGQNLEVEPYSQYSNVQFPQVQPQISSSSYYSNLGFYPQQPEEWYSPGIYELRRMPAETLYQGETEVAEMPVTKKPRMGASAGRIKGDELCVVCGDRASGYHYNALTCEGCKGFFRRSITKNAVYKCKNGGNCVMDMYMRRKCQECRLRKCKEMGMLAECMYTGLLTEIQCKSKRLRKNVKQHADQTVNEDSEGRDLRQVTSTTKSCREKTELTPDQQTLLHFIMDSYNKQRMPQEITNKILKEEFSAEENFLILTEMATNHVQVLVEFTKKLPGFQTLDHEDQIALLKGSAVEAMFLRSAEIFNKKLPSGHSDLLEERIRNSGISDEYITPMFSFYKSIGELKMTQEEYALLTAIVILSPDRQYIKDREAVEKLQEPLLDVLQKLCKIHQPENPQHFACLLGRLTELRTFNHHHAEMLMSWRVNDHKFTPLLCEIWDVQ
Sequence of Retinoic acid receptor alpha (Homo sapiens) (P10276 whole entry, looked up): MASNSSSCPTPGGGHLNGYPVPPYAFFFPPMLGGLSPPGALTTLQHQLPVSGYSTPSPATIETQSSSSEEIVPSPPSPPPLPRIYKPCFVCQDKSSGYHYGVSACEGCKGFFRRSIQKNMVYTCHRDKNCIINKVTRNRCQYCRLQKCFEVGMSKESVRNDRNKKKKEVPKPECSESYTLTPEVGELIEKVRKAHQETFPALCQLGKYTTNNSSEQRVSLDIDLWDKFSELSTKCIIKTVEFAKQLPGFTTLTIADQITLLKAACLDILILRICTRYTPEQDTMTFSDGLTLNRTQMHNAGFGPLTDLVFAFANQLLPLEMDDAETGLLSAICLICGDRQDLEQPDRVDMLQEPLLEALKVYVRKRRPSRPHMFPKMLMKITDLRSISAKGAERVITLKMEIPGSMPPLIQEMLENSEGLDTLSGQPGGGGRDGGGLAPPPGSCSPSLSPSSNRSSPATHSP
Sequence of Hepatocyte nuclear factor 3-beta (Homo sapiens) (Q9Y261 whole entry, looked up): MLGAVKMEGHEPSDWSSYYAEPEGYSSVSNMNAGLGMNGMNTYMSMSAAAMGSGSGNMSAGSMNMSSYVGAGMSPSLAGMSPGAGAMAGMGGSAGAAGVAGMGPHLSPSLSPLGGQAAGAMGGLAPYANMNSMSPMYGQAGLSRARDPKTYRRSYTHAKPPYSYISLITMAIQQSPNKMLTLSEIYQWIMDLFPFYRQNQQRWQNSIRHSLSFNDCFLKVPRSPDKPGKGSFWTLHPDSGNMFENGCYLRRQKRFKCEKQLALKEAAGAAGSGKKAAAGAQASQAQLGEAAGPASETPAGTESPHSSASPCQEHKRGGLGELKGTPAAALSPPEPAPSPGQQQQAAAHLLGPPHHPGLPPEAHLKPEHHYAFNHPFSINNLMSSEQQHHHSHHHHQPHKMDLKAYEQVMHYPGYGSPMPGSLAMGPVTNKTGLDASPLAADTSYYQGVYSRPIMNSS

Take `FC(F)(F)C1(F)C(F)(F)C(F)(F)C(F)(F)C1(F)F`: the result in [1], in assay [2], in assay [3], in [4], in [5] and in assay [6] was inactive. For the same compound, the result in [7], in [8], in [9], in assay [10], in assay [11] and in assay [12] was inactive. In addition, the call in [13], in assay [14], in assay [15], in assay [16], in [17] and in assay [18] was inactive. In addition, the compound was called inactive in assay [19].

As for `C=CC(F)(F)C(F)(F)C(F)(F)C(F)(F)F`, the call in [1], in [2], in assay [3], in assay [4], in assay [5] and in assay [6] was inactive. In addition, the compound was classed as inactive in assay [7], in assay [8], in [9], in assay [10], in assay [11] and in [12]. Further, the outcome in [14], in assay [15], in assay [16], in [17], in assay [18] and in assay [19] was inactive.

On to `COc1ccccc1NC(=O)c1cc2ccccc2cc1O`, for which the half-maximal activity concentration (AC50) in [1] was 41.9 µM (active); in [2], 0.0553 µM (active); in assay [5], 26.1 µM (active); in assay [9], 52.9 µM (active); in assay [12], 46.5 µM (active); in assay [14], 100 µM (active). Also, the AC50 in assay [15] is 41.1 µM (active); in [16] it was 60.7 µM (active); in assay [17], 68.8 µM (active); in assay [19], 82.7 µM (active). Further, the call in assay [3], in assay [4], in assay [6], in assay [7], in assay [8] and in [10] was inactive. Besides, the outcome in assay [11] and in assay [13] was inactive.
